Screens: PubChem, The Scripps Research Institute Molecular Screening Center
ssDAF12 agonist = activates DAF-12 receptor from parasite S. stercoralis; HEK293 ssDAF-12/GRIP1 lit1-tk-luc reporter, luminescence; % of 3 µM dafachronic acid response; activation, % at 6.8 µM; 370,000 tested, 1% active; AID 652126;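 active = activation above the mean over all tested compounds plus 3 SD, cut at about 0.9% in these data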;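 also: 0% = DMSO-only wells and 100% = 3 µM delta7-dafachronic acid wells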
AHR activator = activators of human aryl hydrocarbon receptor | P35869 | AHR-responsive luciferase reporter cells, luminescence | activation, % at 5 µM | 320,000 tested, 2.5% active; in the data active = activation above about 47%;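 also: 0% = vehicle wells and 100% = reference agonist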
hgDAF12 agonist = activates the H. glycines DAF-12 receptor ligand-binding domain; 370,000 tested, 1.8% active; activation, % at 6.8 µM; AID 687014; HEK293 GAL4-hgDAF12 UAS-luciferase reporter, agonist luminescence; normalized to butyrate control;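 active = activation above a cutoff set at the mean of all screened compounds plus 3 SD, cut at about 10% in these data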;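 also: 0% = DMSO wells and 100% = sodium butyrate wells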
hcDAF-12 act = activates DAF-12 receptor from parasite H. contortus | HEK293 hcDAF-12 lit1-tk-luc reporter, luminescence; 0% DMSO, 100% Δ7-dafachronic acid | activation, % at 6.8 µM | 370,000 tested, 1.4% active | AID 652067;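 active = activation above the mean of all tested compounds plus 3 SD, cut at about 5.5% in these data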;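 also: 100% = response to 3 µM Δ7-dafachronic acid high control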
DAX1 inh-1 = inhibitors of DAX1 repression of SF-1 activated StAR promoter. AID 652010. inhibition, % at 6.8 µM. HEK293T StAR-luciferase reporter, SF-1/DAX-1 repression relief. 370,000 tested, 1.1% active;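 active = inhibition above the mean over all tested compounds plus 3 SD, cut at about 3.6% in these data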;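 also: 0% = DAX-1 cells with DMSO and 100% = cells lacking DAX-1 with DMSO; higher inhibition means more luminescence from relief of DAX-1 repression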
DAX1 inh-2 = NR0B1 (DAX1) inhibition. P51843. HEK293 Gal4-DAX1 luciferase reporter, luminescence. inhibition, % at 6.75 µM. 340,000 tested, 0.99% active. AID 504766;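 active = inhibition above the mean over all tested compounds plus 3 SD, cut at about 4.2% in these data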;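 also: 0% = DAX1-transfected cells with DMSO and 100% = empty-vector control cells with DMSO; inhibition shows as a rise in luminescence from relieved DAX1 repression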
Numbers without * were called inactive; x = not tested or not shown. This is a sample that favours compounds with a hit; in the whole collection about 5.7% have one here.

SMILES | ssDAF12 agonist | AHR activator | hgDAF12 agonist | hcDAF-12 act | DAX1 inh-1 | DAX1 inh-2
Cc1cc(C)n(/N=C/c2cc(Cl)cc(Cl)c2O)c(=O)c1 | -0.5 | 1.0 | -0.9 | 0.0 | 0.2 | 0.4
Cc1cccc(NC(=O)NCCN2C(=O)C3C4C=CC(C4)C3C2=O)c1 (configuration not stated) | -0.6 | 4.0 | 10.6* | 0.1 | 1.1 | 3.1
O=C(c1ccc(F)cc1)N1CCN2C(=O)c3ccccc3C12c1ccc(Cl)cc1 (configuration not stated) | -0.8 | -0.1 | -3.6 | -1.6 | 0.2 | 4.2*
NC(=O)C1CCN(c2ncccc2[N+](=O)[O-])CC1 | -0.6 | -0.7 | 1.2 | 1.4 | 0.0 | 0.3
COc1cc(OC)cc(C(=O)/C=C2\Sc3ccccc3N2C)c1 | -1.4 | -3.3 | 3.6 | -1.1 | 0.4 | -0.5
Nc1cccc2c(O)cccc12 | -0.5 | 5.0 | -0.8 | 0.6 | 0.7 | 1.3
CC(Sc1ccc(Cl)cc1)C(=O)Nc1ccccc1-c1ccccc1 (configuration not stated) | -2.0 | 2.2 | -0.8 | 1.9 | -0.4 | 1.9
CN(C)CCCNc1nc(-c2ccccc2)nc2ccccc12 | -0.1 | 19.6 | -0.8 | 3.9 | -0.1 | -0.7
COc1ccc(/C=N/NC(=O)c2[nH]ncc2Br)c(OC)c1 | -0.4 | 5.2 | 11.2* | 1.1 | 1.3 | 2.4
CCN1CCc2nc(NC(=O)c3ccc(S(=O)(=O)N(C)C)cc3)sc2C1 | -0.8 | 0.4 | 1.4 | 4.6 | 0.4 | 0.5
O=S(=O)(Cc1ccccc1)NCc1ccccn1 | x | 4.0 | x | x | x | -0.3
O=c1oc2ccccc2c(Nc2cccc3cccnc23)c1[N+](=O)[O-] | -0.2 | 57.5* | -4.4 | 0.4 | -0.4 | -1.3
O=C(C[n+]1ccc(C(=O)c2ccccc2)cc1)Nc1ccc(C(F)(F)F)cc1 | 0.0 | 0.1 | 2.8 | 0.5 | -0.9 | 0.2
CC(C)CN=CC1=C(O)c2ccccc2C1=O | -1.4 | 3.3 | 10.0 | 3.6 | 1.6 | 1.1
Cc1c(C(=O)N(Cc2ccco2)Cc2cccs2)oc2ccccc12 | 1.1* | 16.0 | 1.6 | -0.2 | 1.0 | 5.5*
Cc1nn(CC(=O)N2CCN(Cc3ccccc3)CC2)c(=O)c2ccccc12 | -0.9 | 2.2 | 1.1 | -1.6 | -0.4 | 0.9
O=C(NNC(=S)NC(=O)c1sc2ccccc2c1Cl)c1ccc(Cl)cc1 | 1.2* | 109.6* | 2.6 | 5.3 | 1.3 | 1.0
O=C(CSc1nnc(-c2ccccn2)o1)Nc1ccccc1Cl | -0.2 | 5.4 | 11.2* | 2.1 | 1.7 | 0.0
CC1CC(c2ccccc2)n2nc(NC(=O)c3ccco3)nc2N1 (configuration not stated) | -1.1 | 1.5 | 0.2 | -1.6 | -0.1 | -0.3
Cn1c(-c2ccc(N)cc2)nc2ccccc21 | -0.6 | 3.8 | 8.1 | 1.4 | 1.0 | 1.2
CCOC(=O)C(=O)N(CC)C1CCS(=O)(=O)C1 (configuration not stated) | 1.2* | 12.2 | -0.6 | 4.9 | 0.0 | 0.1
COC(=O)C1CCN(c2nc3ccccc3nc2C(C#N)C(=O)OCC(C)C)CC1 (configuration not stated) | -1.3 | -3.0 | 1.7 | 0.0 | -0.6 | -1.3
CCN(CC)C(=O)c1csc(Nc2cccc3ccccc23)n1 | -1.3 | 19.6 | -2.8 | -1.0 | -0.2 | 0.1
Cn1cc(/C=C(\NC(=O)c2ccccc2)C(=O)NCCCN2CCOCC2)c2ccccc21 | 1.3* | 14.3 | -0.5 | 1.5 | -0.6 | -0.1
CC(=O)OCCCN(C)CC/C=C1/c2ccccc2CSc2ccccc21 | 1.0* | 2.2 | -0.1 | -0.8 | -0.1 | 0.1
SMILES | ssDAF12 agonist | AHR activator | hgDAF12 agonist | hcDAF-12 act | DAX1 inh-1 | DAX1 inh-2
CC1=NC(=O)C(N=Nc2ccccc2)N1c1ccccc1 (configuration not stated) | 0.8 | 22.9 | 3.6 | 5.2 | 0.7 | 4.6*
COc1ccc(C=C(C(=O)c2ccccc2)c2ccccc2)cc1 | -0.2 | x | -1.8 | -0.6 | -1.2 | x
CS(=O)(=O)N(CC(=O)Nc1ccc2c(c1)OCO2)Cc1ccc(Cl)cc1 | -1.3 | 65.2* | -1.9 | -0.3 | -0.2 | -0.5
O=[N+]([O-])c1ccc(O)c(Nc2ncnc3ccccc23)c1 | 1.1* | 24.7 | -2.0 | 3.1 | 0.6 | 1.9
Cc1ccc2nc(SC(C)C(=O)N3CCCC3)[nH]c2c1 (configuration not stated) | -0.6 | 73.1* | 5.0 | 1.8 | 0.6 | 1.1
O=c1[nH]c(-c2cccnc2)nc2ccccc12 | -0.8 | 21.8 | -0.8 | -0.2 | 0.5 | 3.2
C=CCNc1nc(Nc2ccc(OC)cc2)nc(OC)n1 | -1.4 | 19.3 | -1.6 | -1.8 | -0.7 | 1.0
Cc1nnc(SCc2cccc(Oc3ccccc3)c2)n1N | -0.8 | 2.4 | 2.5 | -1.8 | 0.4 | 0.1
COc1cccc(CNC(=O)C2CCN(S(=O)(=O)c3ccc(F)cc3)CC2)c1 | -0.8 | x | -1.5 | -1.2 | -0.3 | 0.6
Cc1cc(C(=O)NCCCn2ccnc2)sc1-c1ccccc1 | -1.1 | 70.3* | -0.8 | 0.8 | -1.0 | -1.0
O=C(CSc1nc2ccccc2s1)NNC(=S)Nc1ccc(Cl)cc1 | 0.8 | 70.6* | -0.4 | 1.9 | 0.4 | 1.4
O=C(c1ccco1)N1CCN(C2CC(=O)N(c3ccc(C(F)(F)F)cc3)C2=O)CC1 (configuration not stated) | -0.5 | 3.7 | -3.0 | -1.5 | -0.1 | 0.0
Cc1ccccc1NCC(=O)N/N=C/c1c[nH]c2ccccc12 | -0.9 | 62.2* | 0.2 | 4.2 | -0.5 | -1.8
CC(C)(C)Cc1nnc(NC(=O)c2ccc3c(c2)OCO3)s1 | -0.5 | 48.7* | 4.5 | -0.6 | 0.6 | -1.5
CC1=NN(C(C#N)c2ccccc2C)C(c2ccccc2)C1 (configuration not stated) | -1.6 | 2.6 | 1.2 | 3.9 | 0.0 | -0.4
O=C(C[C@@H]1C[C@H]2c3cc(NC(=O)c4cccnc4)ccc3O[C@H]2[C@H](CO)O1)NCc1ccc(Oc2ccccc2)cc1 | -1.6 | x | 0.7 | -3.5 | 0.3 | 2.1
O=[N+]([O-])c1ccc(/C=N/NC(=S)Nc2ccccc2F)o1 | -1.3 | 9.5 | 1.6 | 1.3 | -1.6 | 2.2
Cc1cccc(NC(=O)/C=C/c2ccc([N+](=O)[O-])s2)c1 | -1.2 | 28.9 | -8.1 | 0.3 | -1.8 | -1.5
c1ccc(Nc2cc(Nc3ccccc3)[nH]n2)cc1 | -0.8 | 69.6* | -3.6 | -1.5 | -0.1 | -0.3
CN1C(=O)C(O)(CC(=O)c2ccccc2O)c2cc(Br)ccc21 (configuration not stated) | -0.2 | 19.3 | -1.1 | 3.1 | -0.9 | 4.4*
COCC(=O)/C=C1\Sc2ccccc2N1C | -1.5 | -1.8 | -16.0 | -2.5 | 0.0 | -0.8
Cc1ccc(-c2csc(C(C#N)=C3CCCC3)n2)cc1 | -1.2 | -1.8 | 1.6 | -0.4 | 0.2 | -1.2
CC(=O)c1ccc(Nc2nc(C)cc(C)n2)cc1 | -0.9 | -4.5 | 6.2 | 1.0 | 1.2 | 2.8
COc1ccccc1C(=O)Nc1cccc2nc(C)ccc12 | -1.9 | 53.0* | -2.0 | -2.4 | -0.2 | 0.1
Cc1ccc(N2C(=NC(=O)c3ccccc3)SC3CS(=O)(=O)CC32)cc1 (configuration not stated) | -1.5 | 0.3 | 0.0 | 0.0 | -1.7 | 0.1
